# Results filed as inconclusive are left out. Calls of active or inactive are those of the source. How the source made its calls, unless noted: active means hit-call score of the fitted dose curve at least 0.9, where 1 is the maximum; inactive means score below 0.9.
# How the values were obtained:
# [1] = ATG_NFI_CIS: Attagene CIS-FACTORIAL HepG2 Assay for human Nuclear Factor I (NFI) (AID 2282989); conditions: HepG2 cis-regulatory reporter, NFI response element transcription; actives raise or lower the signal
# Outline: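 Transfected HepG2 liver cells, exposed 24 h, supplied total RNA for oligo(dT) reverse transcription and reporter-specific PCR. Labelled, HpaI-cut fragments were sized by capillary electrophoresis; DMSO set the baseline for bidirectional fitting.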
# [2] = target: Myc proto-oncogene protein (Homo sapiens) (UniProt P01106); test: ATG_Myc_CIS: Attagene CIS-FACTORIAL HepG2 Assay for human Myelocytomatosis (Myc) Proto-Oncogene Transcription Factor (AID 2282990); conditions: HepG2, Attagene cis-reporter transcription factor activity; actives raise or lower the signal
# Chain of Myc proto-oncogene protein (Homo sapiens) (P01106 whole entry, looked up): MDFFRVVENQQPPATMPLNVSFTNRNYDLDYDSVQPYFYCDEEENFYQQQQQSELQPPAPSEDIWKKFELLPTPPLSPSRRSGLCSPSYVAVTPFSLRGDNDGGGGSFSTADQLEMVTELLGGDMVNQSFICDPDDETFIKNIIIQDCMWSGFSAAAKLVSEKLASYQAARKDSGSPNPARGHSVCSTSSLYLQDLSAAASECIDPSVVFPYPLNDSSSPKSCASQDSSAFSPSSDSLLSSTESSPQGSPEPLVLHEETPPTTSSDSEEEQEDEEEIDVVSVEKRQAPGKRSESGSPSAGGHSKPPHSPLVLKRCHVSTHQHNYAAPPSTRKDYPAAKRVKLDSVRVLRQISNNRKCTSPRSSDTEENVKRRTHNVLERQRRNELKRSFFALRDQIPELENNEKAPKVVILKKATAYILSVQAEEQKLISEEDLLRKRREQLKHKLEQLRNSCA
# Outline: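 DMSO-normalised, bidirectionally fitted reporter mRNA signal. HepG2 cells transfected with cis reporter constructs, treated 24 h; transcripts detected by RT-PCR, 6-FAM primer extension and CE.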
# [3] = ATG_NF_kB_CIS: Attagene CIS-FACTORIAL HepG2 Assay for human Nuclear Factor Kappa B (NF-kB) (AID 2282991); conditions: HepG2 Attagene cis-factorial NF-kB reporter mRNA; actives raise or lower the signal
# Outline: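 Measures mRNA induction of an NF-kB-responsive cis-element reporter in HepG2 cells transfected with multiple reporter units, sampled 24 h post-dosing; quantified by fluorescence after RT-PCR and capillary electrophoresis, fitted for activation or inhibition against DMSO.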
# [4] = ATG_Oct_MLP_CIS: Attagene CIS-FACTORIAL HepG2 Assay for human Octamer-Binding Transcription Factor (Oct) (AID 2282993); conditions: HepG2 Attagene cis-factorial Oct reporter, mRNA; actives raise or lower the signal
# Outline: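 Using HepG2 cells bearing transfected cis-reporter constructs, mRNA induction was read after 24 h by fluorescent RT-PCR and capillary electrophoresis, with DMSO defining baseline for gain- or loss-of-signal fits.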
# [5] = target: Cellular tumor antigen p53 (Homo sapiens) (UniProt P04637); test: ATG_p53_CIS: Attagene CIS-FACTORIAL HepG2 Assay for human p53 Transcription Factor (AID 2282994); conditions: HepG2 p53 cis-element reporter, Attagene mRNA; actives raise or lower the signal
# Chain of Cellular tumor antigen p53 (Homo sapiens) (P04637 whole entry, looked up): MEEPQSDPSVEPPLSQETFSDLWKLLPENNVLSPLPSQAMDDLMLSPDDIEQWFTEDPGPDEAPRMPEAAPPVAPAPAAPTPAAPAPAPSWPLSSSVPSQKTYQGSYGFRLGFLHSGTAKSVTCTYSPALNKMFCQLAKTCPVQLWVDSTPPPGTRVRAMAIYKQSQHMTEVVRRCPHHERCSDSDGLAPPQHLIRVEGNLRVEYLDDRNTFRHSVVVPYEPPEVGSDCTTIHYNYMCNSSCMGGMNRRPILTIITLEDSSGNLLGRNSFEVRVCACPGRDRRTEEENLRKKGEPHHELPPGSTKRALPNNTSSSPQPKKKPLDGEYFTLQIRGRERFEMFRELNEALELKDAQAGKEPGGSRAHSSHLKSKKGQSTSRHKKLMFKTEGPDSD
# Outline: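 Endogenous p53 activity read in transiently transfected HepG2 from a cis-element-driven reporter transcript after 24 h exposure. RNA reverse-transcribed, PCR-amplified, fluorescently labelled and sized by capillary electrophoresis; gain or loss fitted against DMSO baseline.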
# [6] = target: human Peroxisome Proliferator-activated Receptor alpha (PPARa), PPARA (gene 5465) (UniProt Q07869); test: ATG_PPARa_TRANS: Attagene TRANS-FACTORIAL HepG2 Assay for human Peroxisome Proliferator-activated Receptor alpha (PPARa) (AID 2283001; active means hit-call score of the fitted dose curve at least 0.9, where 1 is the maximum)
# Chain of human Peroxisome Proliferator-activated Receptor alpha (PPARa), PPARA (gene 5465) (Q07869 whole entry, looked up): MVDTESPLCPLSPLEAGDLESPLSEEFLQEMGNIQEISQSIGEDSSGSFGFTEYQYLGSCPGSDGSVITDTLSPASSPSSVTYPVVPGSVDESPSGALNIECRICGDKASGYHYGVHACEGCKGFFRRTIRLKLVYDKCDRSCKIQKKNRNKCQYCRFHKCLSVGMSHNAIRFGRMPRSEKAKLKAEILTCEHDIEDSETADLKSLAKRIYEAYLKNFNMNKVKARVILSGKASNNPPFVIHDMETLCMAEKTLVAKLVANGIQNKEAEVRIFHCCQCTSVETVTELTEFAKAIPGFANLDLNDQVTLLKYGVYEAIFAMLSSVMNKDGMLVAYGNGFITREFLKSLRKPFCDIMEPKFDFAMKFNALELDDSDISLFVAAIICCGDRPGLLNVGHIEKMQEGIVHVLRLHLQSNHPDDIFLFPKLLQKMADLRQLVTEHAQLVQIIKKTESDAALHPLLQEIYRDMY
# Outline: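 Cells (HepG2) are transfected with multiple reporter transcription units, exposed to chemical for 24 h, then total RNA is reverse-transcribed and amplified. Labelled products are quantified by capillary electrophoresis; induction is referenced to DMSO.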
# [7] = target: human Peroxisome Proliferator-activated Receptor delta (PPARd), PPARD (gene 5467) (UniProt Q03181); test: ATG_PPARd_TRANS: Attagene TRANS-FACTORIAL HepG2 Assay for human Peroxisome Proliferator-activated Receptor delta (PPARd) (AID 2283002; active means hit-call score of the fitted dose curve at least 0.9, where 1 is the maximum)
# Chain of human Peroxisome Proliferator-activated Receptor delta (PPARd), PPARD (gene 5467) (Q03181 whole entry, looked up, the tested form may be a part): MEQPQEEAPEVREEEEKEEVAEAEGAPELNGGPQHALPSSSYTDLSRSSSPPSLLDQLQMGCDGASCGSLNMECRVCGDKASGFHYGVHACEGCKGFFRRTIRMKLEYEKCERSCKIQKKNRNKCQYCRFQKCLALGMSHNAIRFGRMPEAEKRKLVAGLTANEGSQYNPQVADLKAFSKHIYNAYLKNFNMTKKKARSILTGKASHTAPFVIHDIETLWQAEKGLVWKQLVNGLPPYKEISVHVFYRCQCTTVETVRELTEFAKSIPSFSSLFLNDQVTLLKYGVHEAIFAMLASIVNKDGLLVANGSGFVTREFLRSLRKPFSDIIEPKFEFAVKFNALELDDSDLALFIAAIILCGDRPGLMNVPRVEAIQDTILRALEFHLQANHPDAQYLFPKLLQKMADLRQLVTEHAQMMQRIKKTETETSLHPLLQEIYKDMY
# Outline: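 Measured quantity: GAL4-UAS reporter transcript induction in HepG2 after 24 h chemical dosing, with NR-Gal4 chimeras supplied by transient transfection. Detection by RT-PCR and capillary electrophoresis; upward fit against DMSO.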
# [8] = target: Peroxisome proliferator-activated receptor gamma (Homo sapiens) (UniProt P37231); test: ATG_PPARg_TRANS: Attagene TRANS-FACTORIAL HepG2 Assay for human Peroxisome Proliferator-activated Receptor-gamma (PPARg) (AID 2283007; active means hit-call score of the fitted dose curve at least 0.9, where 1 is the maximum)
# Chain of Peroxisome proliferator-activated receptor gamma (Homo sapiens) (P37231 whole entry, looked up, the tested form may be a part): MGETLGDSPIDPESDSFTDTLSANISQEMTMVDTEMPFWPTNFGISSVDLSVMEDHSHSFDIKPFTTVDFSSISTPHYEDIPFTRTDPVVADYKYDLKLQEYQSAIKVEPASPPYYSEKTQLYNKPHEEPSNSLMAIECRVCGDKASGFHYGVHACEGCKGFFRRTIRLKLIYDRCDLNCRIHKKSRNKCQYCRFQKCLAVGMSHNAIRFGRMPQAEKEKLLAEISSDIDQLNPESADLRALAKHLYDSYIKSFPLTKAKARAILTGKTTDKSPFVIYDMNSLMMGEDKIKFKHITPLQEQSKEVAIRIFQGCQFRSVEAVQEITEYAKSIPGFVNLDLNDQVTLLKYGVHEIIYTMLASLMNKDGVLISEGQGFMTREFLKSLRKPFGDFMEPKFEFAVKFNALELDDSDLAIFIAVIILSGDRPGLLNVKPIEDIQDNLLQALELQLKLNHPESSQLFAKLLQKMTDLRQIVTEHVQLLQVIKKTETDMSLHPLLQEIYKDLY
# Outline: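 Gain-of-signal endpoint relative to DMSO, derived from reporter mRNA levels quantified by RT-PCR and capillary electrophoresis. Cells were HepG2 transiently expressing a chimeric NR-Gal4 construct with GAL4-UAS reporters, exposed to chemicals for 24 h.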
# [9] = target: Nuclear receptor subfamily 1 group I member 2 (Homo sapiens) (UniProt O75469); test: ATG_PXR_TRANS: Attagene TRANS-FACTORIAL HepG2 Assay for human Pregnane X Receptor (PXR) (AID 2283008; active means hit-call score of the fitted dose curve at least 0.9, where 1 is the maximum)
# Chain of Nuclear receptor subfamily 1 group I member 2 (Homo sapiens) (O75469 whole entry, looked up, the tested form may be a part): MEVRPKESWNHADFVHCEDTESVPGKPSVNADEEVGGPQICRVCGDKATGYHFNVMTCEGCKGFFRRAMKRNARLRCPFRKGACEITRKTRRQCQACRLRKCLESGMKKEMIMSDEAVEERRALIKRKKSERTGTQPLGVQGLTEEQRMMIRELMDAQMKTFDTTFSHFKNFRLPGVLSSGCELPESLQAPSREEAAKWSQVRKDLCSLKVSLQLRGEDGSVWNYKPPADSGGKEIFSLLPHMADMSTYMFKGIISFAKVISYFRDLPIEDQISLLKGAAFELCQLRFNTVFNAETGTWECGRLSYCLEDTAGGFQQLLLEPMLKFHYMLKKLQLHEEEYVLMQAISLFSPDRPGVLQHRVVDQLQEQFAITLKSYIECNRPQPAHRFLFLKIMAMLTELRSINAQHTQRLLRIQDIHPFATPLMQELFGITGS
# Outline: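 Transactivation by exogenous PXR–GAL4 fusion measured as reporter transcript induction after 24 h compound treatment of transfected human HepG2 cells. Read-out via RT-PCR and capillary electrophoresis of labelled fragments, fitted upward relative to DMSO.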
# [10] = BSK_3C_uPAR: BioMAP Diversity Plus: 3C Assay for Urokinase-type plasminogen activator receptor (uPAR) Biomarker Activity (AID 2282998); conditions: BioMAP 3C HUVEC, uPAR biomarker ELISA; actives raise or lower the signal
# Outline: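 In this endothelial cell-based assay, human umbilical vein primary cells were treated with chemicals and harvested at 24 h. uPAR was quantified using ELISA, with gains or losses fitted relative to DMSO controls.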
# [11] = BSK_3C_VCAM1: BioMAP Diversity Plus: 3C Assay for Vascular cell adhesion molecule 1 (VCAM1) Biomarker Activity (AID 2282999); conditions: BioMAP 3C HUVEC, VCAM1 ELISA, cytokine-stimulated; actives raise or lower the signal
# Outline: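 Vascular primary endothelium (human umbilical vein) was exposed to chemicals and assayed 24 h later. VCAM-1 levels came from ELISA, with DMSO serving as baseline for bidirectional fitting.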
# [12] = BSK_4H_Eotaxin3: BioMAP Diversity Plus: 4H Assay for Eotaxin 3 Biomarker Activity (AID 2283000); conditions: primary human endothelial cells (HUVEC); actives raise or lower the signal;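 on outcome: CCL26 protein level quantified by ELISA in parallel with SRB cytotoxicity check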
# Outline: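 Eotaxin-3 (CCL26) levels were measured by ELISA in HUVEC primary cultures 24 h post-dosing. Gain or loss of signal was fitted in both directions, with DMSO serving as baseline and negative control.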
# [13] = read-out: Intercellular Adhesion Molecule 1 (ICAM1), ICAM1 (gene 3383); test: BSK_3C_ICAM1: BioMAP Diversity Plus: 3C Assay for Intercellular Adhesion Molecule 1 (ICAM1) Biomarker Activity (AID 2283003); conditions: primary human endothelial cells (HUVEC); actives raise or lower the signal
# Outline: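 ELISA readout of ICAM1 in human umbilical vein endothelial cells in the 3C system, taken 24 h post-dose. Gain or loss of signal versus DMSO was fitted in both directions, with SRB total-protein staining run in parallel.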
# [14] = BSK_3C_Proliferation: Cell Proliferation Assessment in the BioMAP Diversity Plus: 3C Assay (AID 2283006); conditions: primary human endothelial cells (HUVEC);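 on AC50: potency may reflect either rise or fall in cell number versus DMSO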
# Outline: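 Proliferation as total protein: sulforhodamine B (0.1%) stain of TCA-fixed subconfluent human umbilical vein endothelial cells, absorbance 560 nm, 48 h after dosing. Activity fitted in both directions against DMSO baseline.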
# [15] = target: human RAR-related Orphan Receptor beta (RORb), RORB (gene 6096) (UniProt Q92753); test: ATG_RORb_TRANS: Attagene TRANS-FACTORIAL HepG2 Assay for human RAR-related Orphan Receptor beta (RORb) (AID 2283010; active means hit-call score of the fitted dose curve at least 0.9, where 1 is the maximum)
# Chain of human RAR-related Orphan Receptor beta (RORb), RORB (gene 6096) (Q92753 whole entry, looked up, the tested form may be a part): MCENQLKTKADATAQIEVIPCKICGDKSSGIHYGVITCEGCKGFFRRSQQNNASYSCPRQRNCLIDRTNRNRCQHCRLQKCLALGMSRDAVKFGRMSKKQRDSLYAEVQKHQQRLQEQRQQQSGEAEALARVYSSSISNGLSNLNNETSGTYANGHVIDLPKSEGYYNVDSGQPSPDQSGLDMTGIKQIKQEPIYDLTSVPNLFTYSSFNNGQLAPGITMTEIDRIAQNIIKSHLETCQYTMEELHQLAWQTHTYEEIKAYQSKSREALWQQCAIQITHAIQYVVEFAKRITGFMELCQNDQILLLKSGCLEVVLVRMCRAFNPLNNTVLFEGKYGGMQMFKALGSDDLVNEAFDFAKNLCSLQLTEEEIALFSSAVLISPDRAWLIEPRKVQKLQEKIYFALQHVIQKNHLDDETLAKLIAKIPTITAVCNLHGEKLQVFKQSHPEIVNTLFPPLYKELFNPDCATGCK
# Outline: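 Read-out is reporter mRNA induction, quantified by RT-PCR with fluorescent capillary electrophoresis, 24 h post-dose in transiently transfected HepG2 expressing exogenous NR-Gal4 chimera. Activity fitted upward versus DMSO.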
# [16] = ATG_NRF2_ARE_CIS: Attagene CIS-FACTORIAL HepG2 Assay for human Nuclear Factor Erythroid 2 Related Factor 2 (NFR2) response to Antioxidant Response Elements (ARE) (AID 2282992); conditions: HepG2 Attagene ARE/NRF2 reporter, transcription factor activity; actives raise or lower the signal
# Outline: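 Endogenous transcription factor activity read out as reporter transcript levels (RT-PCR plus capillary electrophoresis, fluorescence) in transiently transfected HepG2 cells. Measured at 24 h after dosing; gain or loss of signal fitted versus DMSO.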
# [17] = target: human Retinoic Acid Receptor beta (RARb), RARB (gene 5915) (UniProt P10826); test: ATG_RARb_TRANS: Attagene TRANS-FACTORIAL HepG2 Assay for human Retinoic Acid Receptor beta (AID 2283004; active means hit-call score of the fitted dose curve at least 0.9, where 1 is the maximum)
# Chain of human Retinoic Acid Receptor beta (RARb), RARB (gene 5915) (P10826 whole entry, looked up, the tested form may be a part): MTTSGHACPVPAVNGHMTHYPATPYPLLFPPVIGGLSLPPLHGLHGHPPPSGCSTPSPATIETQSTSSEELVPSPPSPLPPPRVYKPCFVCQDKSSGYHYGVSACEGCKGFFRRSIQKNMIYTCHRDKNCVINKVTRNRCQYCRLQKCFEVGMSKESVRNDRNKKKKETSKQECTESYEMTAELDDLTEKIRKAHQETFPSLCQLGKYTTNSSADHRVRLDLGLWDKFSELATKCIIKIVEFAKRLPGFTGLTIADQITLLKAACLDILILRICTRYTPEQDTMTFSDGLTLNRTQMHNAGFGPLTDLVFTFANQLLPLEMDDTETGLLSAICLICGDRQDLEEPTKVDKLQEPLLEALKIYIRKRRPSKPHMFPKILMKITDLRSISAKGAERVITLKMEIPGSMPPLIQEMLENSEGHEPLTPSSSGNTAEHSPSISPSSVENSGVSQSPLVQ
# Outline: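 HepG2 cells were transiently transfected with GAL4-UAS reporter units that report activity of exogenous chimeric NR-Gal4 proteins, then exposed to compound for 24 h. Reporter mRNA was quantified by RT-PCR with capillary electrophoresis fluorescence, as gain of signal over DMSO.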
# [18] = target: Retinoic acid receptor alpha (Homo sapiens) (UniProt P10276); test: ATG_RARa_TRANS: Attagene TRANS-FACTORIAL HepG2 Assay for human Retinoic Acid Receptor alpha (RARa) (AID 2283005; active means hit-call score of the fitted dose curve at least 0.9, where 1 is the maximum)
# Chain of Retinoic acid receptor alpha (Homo sapiens) (P10276 whole entry, looked up, the tested form may be a part): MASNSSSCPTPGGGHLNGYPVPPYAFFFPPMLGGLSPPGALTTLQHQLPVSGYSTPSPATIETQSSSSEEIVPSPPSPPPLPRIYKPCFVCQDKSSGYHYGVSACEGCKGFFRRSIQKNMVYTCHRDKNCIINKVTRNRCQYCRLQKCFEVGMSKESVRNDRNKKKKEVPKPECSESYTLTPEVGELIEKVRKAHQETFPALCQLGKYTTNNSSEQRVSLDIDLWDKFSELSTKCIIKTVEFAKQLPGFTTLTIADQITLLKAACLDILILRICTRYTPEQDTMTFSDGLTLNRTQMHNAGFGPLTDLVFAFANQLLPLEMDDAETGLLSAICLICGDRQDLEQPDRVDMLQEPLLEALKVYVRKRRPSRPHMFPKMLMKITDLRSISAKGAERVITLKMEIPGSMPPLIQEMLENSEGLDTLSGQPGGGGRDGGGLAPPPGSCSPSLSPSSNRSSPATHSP
# Outline: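 HepG2 cells transiently transfected with multiple reporter units expressing chimeric RARα-GAL4 fusion, with GAL4-UAS-driven reporters. After 24 h compound exposure, reporter mRNA induction quantified by RT-PCR and capillary electrophoresis with fluorescent labeling; gain-of-signal fitted relative to DMSO control.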
# [19] = target: human Retinoic Acid Receptor gamma (RARg), RARG (gene 5916) (UniProt P13631); test: ATG_RARg_TRANS: Attagene TRANS-FACTORIAL HepG2 Assay for human Retinoic Acid Receptor gamma (RARg) (AID 2283009; active means hit-call score of the fitted dose curve at least 0.9, where 1 is the maximum)
# Chain of human Retinoic Acid Receptor gamma (RARg), RARG (gene 5916) (P13631 whole entry, looked up, the tested form may be a part): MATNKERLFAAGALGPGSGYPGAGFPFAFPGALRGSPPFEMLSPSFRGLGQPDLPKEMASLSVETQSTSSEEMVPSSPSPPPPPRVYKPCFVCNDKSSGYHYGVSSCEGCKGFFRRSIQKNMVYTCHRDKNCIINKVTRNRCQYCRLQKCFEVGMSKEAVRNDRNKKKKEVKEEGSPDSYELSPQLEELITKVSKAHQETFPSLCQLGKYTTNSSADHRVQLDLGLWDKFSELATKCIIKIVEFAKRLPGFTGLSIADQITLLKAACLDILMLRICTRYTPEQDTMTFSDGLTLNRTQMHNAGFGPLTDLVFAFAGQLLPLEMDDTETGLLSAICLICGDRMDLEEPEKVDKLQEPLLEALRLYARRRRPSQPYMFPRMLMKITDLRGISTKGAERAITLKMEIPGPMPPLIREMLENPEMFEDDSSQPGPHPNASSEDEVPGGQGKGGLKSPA
# Outline: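 Transactivation of exogenous RARg-Gal4 fusion measured as reporter transcript induction after 24 h in transfected HepG2 cells. RNA reverse-transcribed, amplified, fluorescently labeled and resolved by capillary electrophoresis; increase relative to DMSO.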
# [20] = BSK_3C_TissueFactor: BioMAP Diversity Plus: 3C Assay for Tissue Factor Biomarker Activity (AID 2282997); conditions: BioMAP 3C HUVEC, tissue factor biomarker readout; actives raise or lower the signal
# Outline: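 Tissue Factor measured by ELISA, 24 h after treatment of primary HUVEC in the BioMAP 3C setting.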
compound,measurement,setting,value
C=CC(C)(O)CCC=C(C)CCC=C(C)C (centres undefined),AC50,[1],143 µM (active)
same,AC50,[2],181 µM (active)
same,AC50,[3],180 µM (active)
same,AC50,[4],82.7 µM (active)
same,outcome,[5],inactive
same,outcome,[6],inactive
same,outcome,[7],inactive
same,AC50,[8],32.6 µM (active)
same,AC50,[9],3.93 µM (active)
O=C(O)C[C@H](O)C[C@H](O)/C=C/c1c(C2CC2)nc2ccccc2c1-c1ccc(F)cc1,outcome,[1],inactive
same,outcome,[2],inactive
same,AC50,[3],2.68 µM (active)
same,outcome,[4],inactive
same,outcome,[5],inactive
same,AC50,[10],0.289 µM (active)
same,outcome,[11],inactive
same,AC50,[12],0.198 µM (active)
same,outcome,[6],inactive
same,outcome,[13],inactive
same,AC50,[14],1.95 µM (active)
same,AC50,[8],20.2 µM (active)
same,outcome,[9],inactive
same,outcome,[15],inactive
CC(C)=CCC[C@](C)(O)[C@@H]1CC=C(C)CC1,outcome,[1],inactive
same,outcome,[2],inactive
same,outcome,[3],inactive
same,outcome,[16],inactive
same,outcome,[5],inactive
same,outcome,[7],inactive
same,outcome,[17],inactive
same,outcome,[18],inactive
same,outcome,[8],inactive
same,AC50,[9],15 µM (active)
same,outcome,[19],inactive
same,outcome,[15],inactive
Nc1ccc(F)c([N+](=O)[O-])c1,outcome,[1],inactive
same,outcome,[2],inactive
same,outcome,[3],inactive
same,outcome,[4],inactive
same,outcome,[5],inactive
same,outcome,[7],inactive
same,outcome,[8],inactive
CCCC/C=C\CCCCCCCCCC=O,outcome,[1],inactive
same,outcome,[2],inactive
same,outcome,[3],inactive
same,outcome,[16],inactive
same,outcome,[5],inactive
same,outcome,[6],inactive
same,outcome,[7],inactive
same,outcome,[8],inactive
same,outcome,[9],inactive
CCCCC(CC)COC(=O)/C=C\C(=O)OCC(CC)CCCC (centres undefined),outcome,[1],inactive
same,outcome,[2],inactive
same,AC50,[3],45.6 µM (active)
same,outcome,[4],inactive
same,outcome,[5],inactive
same,outcome,[20],inactive
same,outcome,[10],inactive
same,outcome,[11],inactive
same,outcome,[12],inactive
same,outcome,[6],inactive
same,outcome,[7],inactive
same,outcome,[13],inactive
same,outcome,[14],inactive
same,AC50,[9],4.17 µM (active)
Cc1ccc(C=O)s1,outcome,[1],inactive
same,outcome,[2],inactive
same,outcome,[3],inactive
same,outcome,[16],inactive
same,outcome,[5],inactive
same,outcome,[7],inactive
same,AC50,[8],32.8 µM (active)
same,outcome,[9],inactive
Cc1ccc(C(C)C)cc1O,outcome,[1],inactive
same,outcome,[2],inactive
same,outcome,[3],inactive
same,outcome,[4],inactive
same,outcome,[6],inactive
same,outcome,[9],inactive
same,outcome,[15],inactive
C=CC(=O)OCCOCCOCC,outcome,[1],inactive
same,outcome,[2],inactive
same,AC50,[3],9.52 µM (active)
same,AC50,[16],26 µM (active)
same,outcome,[5],inactive
same,outcome,[6],inactive
same,outcome,[17],inactive
same,outcome,[18],inactive
same,AC50,[8],17 µM (active)
same,AC50,[9],40 µM (active)
same,outcome,[19],inactive
C[C@H]1C[C@H]2[C@@H]3CCC4=CC(=O)C=C[C@]4(C)[C@@]3(F)[C@@H](O)C[C@]2(C)[C@@]1(O)C(=O)COP(=O)(O)O,outcome,[1],inactive
same,outcome,[2],inactive
same,outcome,[3],inactive
same,outcome,[5],inactive
same,outcome,[6],inactive
same,outcome,[7],inactive
same,outcome,[8],inactive
same,outcome,[9],inactive
